Inconclusive results are not listed. The source made the active and inactive calls. Calls follow the shape of the dose curve; as a rule, active = well fitted curve in the direction sought with a large enough effect; inconclusive = small, poorly fitted or top-dose-only effect, or another doubt; inactive = no such curve, though single readings can be large; an effect the other way counts as inactive or inconclusive.
Key:
[1] = molecular target: Glutathione peroxidase 1 (Homo sapiens) (UniProt P07203); assay: Primary qHTS Assay for Inhibitors of Recombinant Selenoprotein Glutathione Peroxidase 1 (GPX1) (AID 1845191); also: nearly all actives have a fitted effect of over 65% in size; also: potency is read from the fitted curve at half-maximal effect
Summary of the method: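 GR-coupled assay: compounds preincubated 30 min at room temperature with GPX1, then reaction started with CHP; final 10 nM GPX1, 1 mM GSH, 0.5 mM CHP, 0.5 mM NADPH, 100 nM GR, 0.01% BSA, pH 7.5 Tris buffer. NADPH fluorescence (340/450 nm) read at 0 and 15 min.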

[2] = molecular target: Phospholipid hydroperoxide glutathione peroxidase GPX4 (Homo sapiens) (UniProt P36969); assay: Primary qHTS Assay for Inhibitors of Recombinant Selenoprotein Glutathione Peroxidase 4 (GPX4) (AID 1845192); also: nearly all actives have a fitted effect of over 65% in size; also: potency is read from the fitted curve at half-maximal effect
Summary of the method: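 GR-coupled assay: recombinant GPX4 preincubated 30 min with compound at room temperature; final 200 nM GPX4, 1 mM GSH, 0.5 mM cumene hydroperoxide, 0.5 mM NADPH, 100 nM GR, 0.01% BSA, pH 7.5 Tris. NADPH fluorescence (340/450 nm) read at 0 and 15 min.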

[3] = Quantitative High-Throughput drug screen in 47 multiple myeloma cell lines against the NCATS MIPE library collection: FR4_PLB cell viability assay (AID 1918924; also: nearly all actives have a fitted effect of over 35% in size; also: potency is read from the fitted curve at half-maximal effect)
Summary of the method: (§1)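 Myeloma cell lines, 500 cells per well, exposed to MIPE 4.0 library compounds for 48 h at 37C, 5% CO2. Viability from ATP by CellTiter-Glo luminescence; normalised to DMSO (100%) and media-only (0%) wells.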

[4] = Quantitative High-Throughput drug screen in 47 multiple myeloma cell lines against the NCATS MIPE library collection: EJM_DSMZ cell viability assay (AID 1918926; also: nearly all actives have a fitted effect of over 30% in size; also: potency is read from the fitted curve at half-maximal effect)
Summary of the method: (§2)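 Primary qHTS used for cherry-picking: cells at 500/well, library compounds for 48 h (37C, 5% CO2), luminescent ATP assay.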

[5] = Quantitative High-Throughput drug screen in 47 multiple myeloma cell lines against the NCATS MIPE library collection: AMO1_DSMZ cell viability assay (AID 1918927; also: nearly all actives have a fitted effect of over 30% in size; also: potency is read from the fitted curve at half-maximal effect)
Summary of the method: as §2

[6] = Quantitative High-Throughput drug screen in 47 multiple myeloma cell lines against the NCATS MIPE library collection: ARP1_JJKsccF8 cell viability assay (AID 1918928; also: nearly all actives have a fitted effect of over 40% in size; also: potency is read from the fitted curve at half-maximal effect)
Summary of the method: (§3)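 Luminescence from CellTiter-Glo, taken after 5 min at room temperature, reports cellular ATP as viability. Cells (500 per well) had been treated 48 h at 37 °C with MIPE 4.0 compounds, scaled between DMSO and medium-only controls.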

[7] = Quantitative High-Throughput drug screen in 47 multiple myeloma cell lines against the NCATS MIPE library collection: KMM1_JCRB cell viability assay (AID 1918960); also: nearly all actives have a fitted effect of over 30% in size; also: potency is read from the fitted curve at half-maximal effect;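 as to viability (% of DMSO): 100% = DMSO-treated cells and 0% = medium-only wells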
Summary of the method: as §3

[8] = Quantitative High-Throughput drug screen in 47 multiple myeloma cell lines against the NCATS MIPE library collection: KHM11_PLB cell viability assay (AID 1918962); also: nearly all actives have a fitted effect of over 35% in size; also: potency is read from the fitted curve at half-maximal effect
Summary of the method: as §1

[9] = Quantitative High-Throughput drug screen in 47 multiple myeloma cell lines against the NCATS MIPE library collection: Delta47_JCRB cell viability assay (AID 1918925; also: nearly all actives have a fitted effect of over 45% in size; also: potency is read from the fitted curve at half-maximal effect)
Summary of the method: as §2

[10] = Quantitative High-Throughput drug screen in 47 multiple myeloma cell lines against the NCATS MIPE library collection: Karpas620_DSMZ cell viability assay (AID 1918959); also: nearly all actives have a fitted effect of over 30% in size; also: potency is read from the fitted curve at half-maximal effect
Summary of the method: as §1

[11] = Quantitative High-Throughput drug screen in 47 multiple myeloma cell lines against the NCATS MIPE library collection: ARD_JJKsccE7 cell viability assay (AID 1918929; also: potency is read from the fitted curve at half-maximal effect)
Summary of the method: as §2

[12] = Quantitative High-Throughput drug screen in 47 multiple myeloma cell lines against the NCATS MIPE library collection: JIM3_ECACC cell viability assay (AID 1918963; also: nearly all actives have a fitted effect of over 35% in size; also: potency is read from the fitted curve at half-maximal effect)
Summary of the method: as §1

[13] = molecular target: Luciferin 4-monooxygenase (Photinus pyralis) (UniProt P08659); assay: Primary firefly luciferase (FLuc) qHTS assay for identification of artifact compounds. (AID 1845220); also: nearly all actives have a fitted effect of over 60% in size
Summary of the method: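 D-luciferin and ATP (10 uM each, final) in Tris acetate buffer pH 7.6 were incubated with compounds for 15 min at room temperature. The reaction was started with 10 nM Photinus pyralis luciferase and luminescence read after 5 min. Percent inhibition was fitted to a 4-parameter Hill equation.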

[14] = Primary fluorescence-based thiol-reactive (MSTI) qHTS assay for identification of artifact compounds. (AID 1845221); also: nearly all actives have a fitted effect of over 65% in size; also: potency is read from the fitted curve at half-maximal effect
Summary of the method: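 Reactivity toward the thiol probe MSTI (4 uM) is scored by fluorescence at Ex/Em 525/598 nm after 1 h at room temperature. Acetyl-MSTI and MSTI define the activity scale.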

[15] = system: Nanoluciferase (engineered Oplophorus gracilirostris luciferase); assay: Primary Nanoluciferase (NLuc) qHTS assay for identification of artifact compounds. (AID 1845222);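 also: 0% = DMSO and -100% = no enzyme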
Summary of the method: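 Diluted conditioned medium from NLuc-expressing S16 cells treated with compounds for 15 min at room temperature, then Nano-Glo substrate added; luminescence read after 5 min. Percent inhibition versus no-enzyme and DMSO controls fitted to 4-parameter Hill equation.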

[16] = Quantitative High-Throughput drug screen in 47 multiple myeloma cell lines against the NCATS MIPE library collection: Karpas417_ECACC cell viability assay (AID 1918961); conditions: Karpas417 myeloma viability, CellTiter-Glo ATP luminescence, 48 h; viability (% of DMSO): at 45.8 µM (top of the series) unless noted; also: potency is read from the fitted curve at half-maximal effect
Summary of the method: as §1

[17] = Primary redox qHTS assay for identification of artifact compounds. (AID 1845223)
Summary of the method: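 Amplex Red (25 uM) and HRP (250 mU/mL) in HBSS, with compounds for 15 min, then 250 uM DTT for 30 min, room temperature, dark. Fluorescence 525/598 nm read; normalized to DMSO and 10 uM DA3003; Hill fit.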

Sequence of Glutathione peroxidase 1 (Homo sapiens) (P07203 whole entry, looked up): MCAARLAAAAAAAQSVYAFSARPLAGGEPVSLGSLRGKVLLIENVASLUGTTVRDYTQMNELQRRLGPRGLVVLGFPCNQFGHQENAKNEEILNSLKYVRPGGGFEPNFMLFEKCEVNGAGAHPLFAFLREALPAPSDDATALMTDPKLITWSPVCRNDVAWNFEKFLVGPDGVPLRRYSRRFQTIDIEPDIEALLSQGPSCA
Sequence of Phospholipid hydroperoxide glutathione peroxidase GPX4 (Homo sapiens) (P36969 whole entry, looked up): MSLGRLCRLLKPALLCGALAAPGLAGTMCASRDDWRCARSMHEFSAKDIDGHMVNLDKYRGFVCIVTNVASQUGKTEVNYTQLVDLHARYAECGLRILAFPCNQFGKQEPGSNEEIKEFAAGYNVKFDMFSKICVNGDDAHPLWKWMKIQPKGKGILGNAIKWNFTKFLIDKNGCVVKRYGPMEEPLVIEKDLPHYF

CCCC(CCC)C(=O)O
inactive: Potency [1] | Potency [2] | Potency [3] | Potency [4] | Potency [5] | Potency [6] | Potency [7] | Potency [8]

Nc1cccc(S(=O)(=O)N2CCCN(S(=O)(=O)c3ccc4c(c3)OCCO4)CC2)c1
inactive: Potency [1] | Potency [2] | Potency [3] | Potency [10] | Potency [7]
active: Potency [9] 0.833 µM

Cc1ccccc1C(OCCN(C)C)c1ccccc1 (stereo unspecified)
inactive: Potency [1] | Potency [2] | Potency [3] | Potency [4] | Potency [11] | Potency [7] | Potency [8] | Potency [12]

CC1(C)Cc2c(-c3ccccc3)c(-c3ccc(Cl)cc3)c(CC(=O)O)n2C1
inactive: Potency [1] | Potency [2] | Potency [13] | Potency [14] | outcome [15] | Potency [11]
active: Potency [6] 23.5 µM | Potency [10] 6.62 µM | Potency [7] 2.35 µM

Cn1cc(-c2ccc3nnc(C(F)(F)c4ccc5ncccc5c4)n3n2)cn1
inactive: Potency [1] | Potency [2] | Potency [13] | Potency [14] | outcome [15] | Potency [3] | Potency [4] | Potency [12]
active: Potency [5] 13.2 µM | Potency [8] 4.69 µM

CCOC(=O)C1=C[C@]2(CC)CCCN3CCc4c(n1c1ccccc41)[C@@H]32
active: Potency [1] 12.8 µM | Potency [3] 20.9 µM | Potency [9] 10.5 µM | Potency [4] 20.9 µM | Potency [5] 16.6 µM | Potency [10] 23.5 µM | Potency [7] 20.9 µM | Potency [8] 9.35 µM | Potency [12] 11.8 µM
inactive: Potency [2]

Cn1cnc2c(F)c(Nc3ccc(Br)cc3Cl)c(C(=O)NOCCO)cc21
active: Potency [5] 0.833 µM | Potency [11] 0.743 µM | Potency [10] 0.235 µM | Potency [7] 5.26 µM | Potency [16] 0.264 µM | Potency [8] 0.0469 µM | Potency [12] 1.66 µM
inactive: Potency [1] | Potency [2] | Potency [13] | Potency [14] | outcome [15] | Potency [9]

CCn1c(-c2nonc2N)nc2c(C#CC(C)(C)O)ncc(OC[C@H]3CCCNC3)c21
inactive: Potency [1] | Potency [2]
active: Potency [3] 14.8 µM | Potency [9] 0.0469 µM | Potency [11] 0.148 µM | Potency [8] 7.43 µM | Potency [12] 9.35 µM

O=c1[nH]cnc2[nH]ncc12
inactive: Potency [1] | Potency [2] | Potency [3] | Potency [9] | Potency [4] | Potency [5] | Potency [6] | Potency [10] | Potency [16] | Potency [12]

CNC(=O)c1ccc(N2C(=S)N(c3ccc(C#N)c(C(F)(F)F)c3)C(=O)C2(C)C)cc1F
inactive: Potency [1] | Potency [2] | Potency [3] | Potency [4] | Potency [8] | Potency [12]
active: Potency [7] 9.35 µM

Cc1c(C)c2c(c(C)c1O)CCC(C)(COc1ccc(CC3SC(=O)NC3=O)cc1)O2 (stereo unspecified)
inactive: Potency [1] | Potency [2] | Potency [3] | Potency [4]

CC1(C)CNc2cc(NC(=O)c3cccnc3NCc3ccncc3)ccc21
inactive: Potency [1] | Potency [2] | outcome [15] | outcome [17] | Potency [9] | Potency [10] | Potency [7] | Potency [8] | Potency [12]
active: Potency [4] 2.64 µM

c1ccc([C@H]2CN3CCSC3=N2)cc1
inactive: Potency [1] | Potency [2] | Potency [3] | Potency [4] | Potency [5] | Potency [11] | Potency [7] | Potency [12]

Cc1oncc1C(=O)Nc1ccc(C(F)(F)F)cc1
inactive: Potency [1] | Potency [2] | Potency [3] | Potency [5] | Potency [7]
active: Potency [4] 20.9 µM

CCCn1c(=O)c2[nH]c(C34CC5CC3C[C@@H](C5)C4)nc2n(CCC)c1=O
inactive: Potency [1] | Potency [2] | Potency [3] | Potency [9] | Potency [11] | Potency [10] | Potency [12]
active: Potency [4] 16.6 µM | Potency [5] 0.0264 µM | Potency [6] 9.35 µM

CCCCCCCc1ccc(CCc2cccc(O)c2C(=O)O)cc1
inactive: Potency [1] | Potency [3] | Potency [4] | Potency [10]
active: Potency [2] 20.2 µM | Potency [12] 20.9 µM

O=C1CCc2cc(OCCCCc3nnnn3C3CCCCC3)ccc2N1
inactive: Potency [1] | Potency [2] | Potency [3] | Potency [4] | Potency [5] | Potency [7] | Potency [12]
active: viability (% of DMSO) [16] 113%

Cc1cc2c(F)c(Oc3ncnn4cc(OC[C@@H](C)O)c(C)c34)ccc2[nH]1
inactive: Potency [1] | Potency [2] | Potency [3] | Potency [10]
active: Potency [9] 16.6 µM

CC(c1cc2ccccc2s1)N(O)C(N)=O (stereo unspecified)
inactive: Potency [1] | Potency [2] | Potency [3] | Potency [9] | Potency [4] | Potency [6] | Potency [11] | Potency [7] | Potency [12]

CCOc1cc(N2CCC(O)CC2)ccc1Nc1ncc2c(n1)N(C)c1ccccc1C(=O)N2C
active: Potency [3] 11.8 µM | Potency [9] 4.18 µM | Potency [5] 1.32 µM | Potency [6] 10.5 µM | Potency [7] 1.18 µM | Potency [8] 0.935 µM | Potency [12] 8.33 µM
inactive: Potency [1] | Potency [2]

O=C(O)CCc1ccc(NCc2cccc(Oc3ccccc3)c2)cc1
active: Potency [14] 1.68 µM
inactive: Potency [1] | Potency [2] | Potency [13] | outcome [15] | Potency [3] | Potency [9] | Potency [4] | Potency [11] | Potency [10] | Potency [7] | Potency [16] | Potency [12]

Source: PubChem BioAssay (NCATS)
